Data reported in ChEMBL document CHEMBL4296182, “CO-ADD screening of NIH NCI Diversity Set V”.

System: Acinetobacter baumannii
Assay: Antibacterial activity against Acinetobacter baumannii ATCC 19606 (CO-ADD:GN_034); MIC in CAMBH media using NBS plates, by Resazurin F(560/590)
Type: functional
Details: Concentration 20 uM, ASSAY_TEST Inhibition of Bacterial Growth, detection method Resazurin, Fluorescence (ex560/em590), MEDIA CAMHB, plate type 384well, CORNING #3640, time 18 hr

| Structure (SMILES) | Inhibition [%] |
| --- | --- |
| Clc1ccc2nc3ccccc3cc2c1 | 9.09 |
| O=C(c1ccccc1)c1ccc[nH]1 | -3.74 |
| CC(=O)Oc1c(C)c(OC(C)=O)c2c(c1C(C)=O)OC1CC(=O)C(C(C)=O)=C(O)C21C (stereo not drawn) | -11.04 |
| CN(C)CCCN1c2ccc3ccccc3c2Sc2cccc(Cl)c21 | 0.47 |
| Oc1cc(CNC2CCCCC2)c(O)cc1CNC1CCCCC1 | -9.92 |
| CC(NC(=O)c1ccc(Cl)c(Cl)c1)c1ccc(-c2ccccc2)cc1 (stereo not drawn) | 7.23 |
| Cc1nccnc1Sc1ccccc1 | -12.89 |
| CC(C)COc1nc2c(c(=O)n(C)c(=O)n2C)n1C | 11.63 |
| CC(C)(C)c1ccc(OCC(=O)O)cc1 | -1 |
| Cc1cc(O)cc2c1[C@H]1CC[C@]3(C)C(=O)CC[C@H]3[C@@H]1C=C2 | 13.8 |
| CC(=O)OCCn1c2nc(=O)[nH]c(=O)c-2nc2cc(C)c(C)cc21 | -11.64 |
| Nc1ncnc(N2CCOCC2)n1 | -4.78 |
| Cc1ccc(/N=N/c2ccc(N)cc2C)c(S(N)(=O)=O)c1 | -6.13 |
| CCN(CC)CCNC(=O)C(Cl)=C1C(Cl)=C(Cl)C(Cl)=C1Cl | 6.92 |
| Cc1cc(C)n(C(=N)NC(=O)c2ccccc2)n1 | 6.54 |
| NC(=O)C1=C(N)c2ccccc2C1c1ccccc1 (stereo not drawn) | 2.22 |
| CCCCCCC(C)OC(=O)c1ccccc1C(=O)O (stereo not drawn) | -3.64 |
| CCOc1ccc(NC(=O)c2cc3ccccc3cc2O)cc1 | -4.15 |
| NC(CSC1(c2cccc3ccccc23)c2ccccc2-c2ccccc21)C(=O)O (stereo not drawn) | -6.6 |
| Oc1nc2[nH]c(Cl)nc(Cl)c-2n1 | -10.58 |

| Structure (SMILES) | Inhibition [%] |
| --- | --- |
| CC(=O)Oc1ccc(OC(C)=O)c2c1CC1(C)OC1(C)C2 (stereo not drawn) | 5.72 |
| COc1cccc(/C=C2\CCc3ccccc3C2=O)c1 | -13.61 |
| COC(=O)c1c[n+]([O-])ccc1OC | -1.68 |
| CCCCSc1cc(O)nc(N)n1 | -7.06 |
| c1ccc2c(c1)Oc1cccc3cccc-2c13 | -15.64 |
| O=C(Nc1ccc2ccccc2c1)c1ccc(Cl)cc1Cl | -2.05 |
| COc1cc(/N=N/c2ccccc2C(=O)O)ccc1O | -0.55 |
| Cc1ccn2c(C(C)O)nnc2c1 (stereo not drawn) | -15.76 |
| O=C1NCN(CCO)CN1 | -3.91 |
| O=C(Nc1ccc(C(=O)O)c(O)c1)c1ccccc1 [BENZOYLPAS] | -17.37 |
| COc1ccc(Nc2cc(Cl)ccc2C(=O)O)cn1 | 14.76 |
| Cc1c(COC(=O)NC(C)C)c(COC(=O)NC(C)C)c2n1CS(=O)(=O)C2 | -7.7 |
| C=CCNC(=S)N1CCN(c2ccccc2Cl)CC1 | 9.34 |
| Nc1ccc(C(=O)Nc2ccc(NC(=O)c3ccco3)c(O)c2)cc1 | 0.24 |
| O=C(O)c1ccccc1-c1ccccc1C(=O)Nc1ccc2oc(=O)c3ccccc3c2c1 | -2.77 |
| O=[N+]([O-])c1ccc(-c2ncc(-c3ccc(Br)cc3)o2)cc1 | 6.16 |
| S=C(Sc1ccc(Cl)cc1)Sc1ccc(Cl)cc1 | 10.03 |
| CN(C)S(=O)(=O)Nc1cccc(Br)c1 | -10.63 |
| CSc1nc(N)c(C(=O)Nc2ccc([N+](=O)[O-])cc2)s1 | 5.85 |

System: Escherichia coli
Assay: Antibacterial activity against Escherichia coli ATCC 25922 (CO-ADD:GN_001); MIC in CAMBH media using NBS plates, by Resazurin F(560/590)
Type: functional
Details: Concentration 20 uM, ASSAY_TEST Inhibition of Bacterial Growth, detection method Resazurin, Fluorescence (ex560/em590), MEDIA CAMHB, plate type 384well, CORNING #3640, time 18 hr

| Structure (SMILES) | Inhibition [%] |
| --- | --- |
| Clc1ccc2nc3ccccc3cc2c1 | 4.02 |
| O=C(c1ccccc1)c1ccc[nH]1 | -15.34 |
| CC(=O)Oc1c(C)c(OC(C)=O)c2c(c1C(C)=O)OC1CC(=O)C(C(C)=O)=C(O)C21C (stereo not drawn) | 18.15 |
| CN(C)CCCN1c2ccc3ccccc3c2Sc2cccc(Cl)c21 | 9.47 |
| Oc1cc(CNC2CCCCC2)c(O)cc1CNC1CCCCC1 | 2.36 |
| CC(NC(=O)c1ccc(Cl)c(Cl)c1)c1ccc(-c2ccccc2)cc1 (stereo not drawn) | 12.06 |
| Cc1nccnc1Sc1ccccc1 | 2.25 |
| CC(C)COc1nc2c(c(=O)n(C)c(=O)n2C)n1C | 12.8 |
| CC(C)(C)c1ccc(OCC(=O)O)cc1 | 10.46 |
| Cc1cc(O)cc2c1[C@H]1CC[C@]3(C)C(=O)CC[C@H]3[C@@H]1C=C2 | 29.29 |
| CC(=O)OCCn1c2nc(=O)[nH]c(=O)c-2nc2cc(C)c(C)cc21 | 4.08 |
| Nc1ncnc(N2CCOCC2)n1 | -0.51 |
| Cc1ccc(/N=N/c2ccc(N)cc2C)c(S(N)(=O)=O)c1 | 2.58 |
| CCN(CC)CCNC(=O)C(Cl)=C1C(Cl)=C(Cl)C(Cl)=C1Cl | -4.74 |
| Cc1cc(C)n(C(=N)NC(=O)c2ccccc2)n1 | -0.32 |
| NC(=O)C1=C(N)c2ccccc2C1c1ccccc1 (stereo not drawn) | -18.86 |
| CCCCCCC(C)OC(=O)c1ccccc1C(=O)O (stereo not drawn) | -2.32 |
| CCOc1ccc(NC(=O)c2cc3ccccc3cc2O)cc1 | -2.29 |
| NC(CSC1(c2cccc3ccccc23)c2ccccc2-c2ccccc21)C(=O)O (stereo not drawn) | 9.55 |
| Oc1nc2[nH]c(Cl)nc(Cl)c-2n1 | 13.78 |

| Structure (SMILES) | Inhibition [%] |
| --- | --- |
| CC(=O)Oc1ccc(OC(C)=O)c2c1CC1(C)OC1(C)C2 (stereo not drawn) | 3.36 |
| COc1cccc(/C=C2\CCc3ccccc3C2=O)c1 | 8.53 |
| COC(=O)c1c[n+]([O-])ccc1OC | -4.59 |
| CCCCSc1cc(O)nc(N)n1 | 16.01 |
| c1ccc2c(c1)Oc1cccc3cccc-2c13 | 12.26 |
| O=C(Nc1ccc2ccccc2c1)c1ccc(Cl)cc1Cl | 3.67 |
| COc1cc(/N=N/c2ccccc2C(=O)O)ccc1O | 0.38 |
| Cc1ccn2c(C(C)O)nnc2c1 (stereo not drawn) | 12.13 |
| O=C1NCN(CCO)CN1 | 8.55 |
| O=C(Nc1ccc(C(=O)O)c(O)c1)c1ccccc1 [BENZOYLPAS] | 4.17 |
| COc1ccc(Nc2cc(Cl)ccc2C(=O)O)cn1 | 0 |
| Cc1c(COC(=O)NC(C)C)c(COC(=O)NC(C)C)c2n1CS(=O)(=O)C2 | 11.68 |
| C=CCNC(=S)N1CCN(c2ccccc2Cl)CC1 | -14.86 |
| Nc1ccc(C(=O)Nc2ccc(NC(=O)c3ccco3)c(O)c2)cc1 | 0.6 |
| O=C(O)c1ccccc1-c1ccccc1C(=O)Nc1ccc2oc(=O)c3ccccc3c2c1 | -0.87 |
| O=[N+]([O-])c1ccc(-c2ncc(-c3ccc(Br)cc3)o2)cc1 | 2.7 |
| S=C(Sc1ccc(Cl)cc1)Sc1ccc(Cl)cc1 | 10.65 |
| CN(C)S(=O)(=O)Nc1cccc(Br)c1 | 3.48 |
| CSc1nc(N)c(C(=O)Nc2ccc([N+](=O)[O-])cc2)s1 | 8.19 |
